Screens as filed in PubChem.
RecA intein inh – Mtb RecA intein splicing inhibitors, primary screen, biochemical, fluorescence, HTS; inhibition, % (no concentration beside the values); Protein RecA (Mycobacterium tuberculosis (strain ATCC 25618 / H37Rv)), P9WHJ3; cell-free RecA intein splicing; AID 2221, 2009; actives 0.75% (n = 290,000); in the data active means inhibition above about 30%; inconclusive means no clear call, values can overlap the other calls
Mtb bLac sens – beta-lactam sensitization of Mtb H37Rv, H37Rv; M. tuberculosis H37Rv growth with meropenem, percent inhibition; inhibition, % at 25 µM; actives 0.27% (n = 330,000); AID 434955, 2010;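 further: growth measured after seven days incubation then overnight dye step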
GDH-TPI inh – GDH-TPI coupling enzyme inhibitors, primary screen, artefact control for M. tuberculosis FBA inhibitor project, biochemical, absorbance, full deck; GDH-TPI coupled enzyme counterscreen, NADH absorbance; inhibition, % at 4.8 µM; actives 1.2% (n = 360,000); in the data active means inhibition above about 30%
CCHF vOTU inh – CCHFV vOTU protease inhibitors, primary screen, biochemical, Pep-AMC substrate, fluorescence. actives 0.55% (n = 370,000). AID 651958, 2012. inhibition, % at 11.5 µM. Crimean-Congo hemorrhagic fever virus L polyprotein viral ovarian tumor (vOTU) protease …; in the data active means inhibition above about 30%
Mtb FBA inh – Mtb FBA enzyme inhibitors, primary screen, biochemical, fluorescence, strain H37Rv | Fructose-bisphosphate aldolase (Mycobacterium tuberculosis (strain ATCC 25618 / H37Rv)), … | purified M. tuberculosis FBA, fluorescence read-out | inhibition, % at 1 µM | actives 2.3% (n = 360,000); in the data active means inhibition above about 27%
Target sequence (P9WQA3 whole entry, looked up): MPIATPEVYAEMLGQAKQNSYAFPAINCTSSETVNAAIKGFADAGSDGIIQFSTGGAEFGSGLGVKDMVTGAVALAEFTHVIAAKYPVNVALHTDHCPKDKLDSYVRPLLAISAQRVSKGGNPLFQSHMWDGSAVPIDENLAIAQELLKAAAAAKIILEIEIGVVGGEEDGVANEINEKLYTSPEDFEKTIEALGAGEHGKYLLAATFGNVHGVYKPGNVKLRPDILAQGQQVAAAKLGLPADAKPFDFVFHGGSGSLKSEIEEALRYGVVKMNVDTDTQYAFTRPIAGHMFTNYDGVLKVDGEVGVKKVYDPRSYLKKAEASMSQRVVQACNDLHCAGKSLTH
GFP chromophore – counter-screen: blocks GFP chromophore formation, dose response, counter-screen, biochemical, fluorescence, homogeneous. shares compounds with RecA intein inh. cell-free GFP chromophore formation. EC50, µM. actives 83% (n = 2,100). AID 434968, 2010
Numbers stand for hits; . = inactive; ? = inconclusive; / = no result shown. An excerpt weighted towards active compounds, which were near 4.2% of everything screened. Unless noted, how the calls were made is not given here.

SMILES | RecA intein inh | Mtb bLac sens | GDH-TPI inh | CCHF vOTU inh | Mtb FBA inh | GFP chromophore
N#Cc1c(C(F)(F)F)cc(-c2ccco2)nc1SCc1ccccn1 | . | . | . | . | . | /
CN(Cc1ccccc1)C(=O)OCc1cn(Cc2cc(F)cc(F)c2)nn1 | / | / | / | . | / | /
COc1cccc(/C=C2\SC(=S)N(CCCC(=O)N(CCO)c3ccccc3)C2=O)c1 | 37 | . | . | . | . | 32
COc1ccc(C(=O)NC2CCc3ccccc32)cc1OC1CCN(C(C)=O)CC1 (stereo not given) | . | . | . | . | . | /
COc1ccc(-n2nc3c(c2NC(=O)CCl)CSC3)cc1 | 34 | . | . | . | . | .
CSCCC1C(C#N)=C(N)Oc2n[nH]c(-c3cccs3)c21 (stereo not given) | 85 | . | . | . | . | 9.1
CNS(=O)(=O)c1cccc(C(=O)OCC(=O)NC(C)CCc2ccccc2)c1 (stereo not given) | . | . | . | . | . | /
O=C(O)CN1C(=O)/C(=C\c2cccc(OCc3ccc(Cl)cc3Cl)c2)SC1=S | 40 | . | . | . | . | 21
CCCCn1c(-c2ccc(C(C)(C)C)cc2)nc2cc3[nH]c(=O)c(C(C)C)nc3cc21 | . | . | . | . | . | /
CCCCCCCCN1C(=O)[C@@H](CC(=O)N2CCCCC2)C[C@@]2(C(=O)OC)C1=C[C@H](COCc1ccccc1)O[C@@H]2C | / | / | / | . | / | /
COCCN(C(=O)COC(=O)c1ccccc1Cc1ccccc1)c1c(N)n(Cc2ccccc2)c(=O)[nH]c1=O | . | . | . | . | . | /
O=c1cc(N=Nc2ccc(Cl)cc2)[nH]c(=O)[nH]1 | 88 | . | . | . | . | ?
CCCc1ccc(/C=C2\C(=O)c3ccccc3C(O)=C2C(=O)OCC)cc1 | 36 | / | / | / | / | 10
CCN(Cc1ccccc1)S(=O)(=O)c1ccc(C(=O)N(CCCN(C)C)c2nc3cc(C)cc(C)c3s2)cc1 | 31 | . | . | . | . | .
CCCCCCCCN1CCS(=O)(=O)N(Cc2ccc(C(F)(F)F)cc2)C(C(=O)OC)C1 (stereo not given) | / | / | / | . | / | /
COc1cc(/C=C(\C#N)C(=O)c2c[nH]c3ccccc23)cc(OC)c1O | 92 | . | . | . | . | 5.2
CC(CCc1ccccc1)NC(=O)COC(=O)c1cc(NS(=O)(=O)c2ccc(Cl)c([N+](=O)[O-])c2)ccc1O (stereo not given) | 38 | . | . | . | . | .
CCC(=O)N(C)C[C@@H]1[C@H](c2ccc(C3=CCCCC3)cc2)[C@H](CO)N1C(=O)CC | / | / | / | . | / | /
O=C1C(Cc2ccccc2)Nc2ncnc(N3CCc4ccccc4C3)c2N1Cc1ccc(Cl)cc1 (stereo not given) | 33 | . | . | / | . | .
CC1CCCN(C2=C(Cl)C(=O)N(c3cccc(Cl)c3)C2=O)C1 (stereo not given) | 70 | . | . | . | . | 8.7
COc1cccc(OC)c1C(=O)NC(=S)Nc1ccc2oc(=O)ccc2c1 | . | . | . | . | . | /
O[C@H](COc1ccc(C(F)(F)F)cc1)CN1CCC(C(O)(c2ccccc2)c2ccccc2)CC1 | / | / | / | . | / | /
CCCc1[nH]nc2c1C(c1ccsc1)C(C#N)=C(N)O2 (stereo not given) | 66 | . | . | . | . | 29
CCOc1ccc(-c2[nH]nc3c2C(c2ccc(O)cc2)C(C#N)=C(N)O3)cc1 (stereo not given) | 63 | . | . | . | . | 15
O=C(NC1CCCC1)[C@@H]1CCCN1C(=O)[C@H](Cc1cccnc1)NC(=O)N1CCOCC1 | / | / | / | . | / | /
SMILES | RecA intein inh | Mtb bLac sens | GDH-TPI inh | CCHF vOTU inh | Mtb FBA inh | GFP chromophore
O=C(Oc1ccc(N2C(=O)C3C4CCC(C4)C3C2=O)cc1)c1ccco1 (stereo not given) | 30 | . | . | . | . | .
Cc1cc(-c2[nH]nc3c2C(c2cccc(O)c2)C(C#N)=C(N)O3)c(C)s1 (stereo not given) | 83 | . | . | . | . | 9.3
CC1=NN(c2ccccc2)C(=O)/C1=C/c1c(O)n(-c2ccc(F)c(Cl)c2)[nH]c1=O | 50 | . | / | / | / | 32
Cc1ccc(NC(=O)CCC(=O)c2cc(C)sc2C)nc1 | . | . | . | . | . | /
O=C1/C(=C/c2cccc(Br)c2)SC(=S)N1CCC(=O)N(CCO)c1ccccc1 | . | . | . | . | . | /
CCn1c(SCC(=O)Nc2ccccc2C)nc2nc3c(cc2c1=O)COC(C)(C)C3 | . | . | . | . | . | /
COc1cc(-c2nnco2)cc(OC)c1OC | . | . | / | . | / | /
CCOP(=O)(c1ccccc1)c1nc(-c2ccccc2C)oc1NCc1ccccc1 (stereo not given) | . | . | . | . | . | /
CC1=NNC(=O)C1Oc1ccccc1 (stereo not given) | 96 | . | . | . | . | 1.1
O=C(N/N=C\c1ccc(-c2ccccc2[N+](=O)[O-])o1)C1COc2ccccc2O1 (stereo not given) | 33 | . | . | . | . | 39
CC(C)N(Cc1cn(Cc2ccccc2)nn1)S(=O)(=O)c1ccccc1Br | / | / | / | . | / | /
COc1cc(O)c(C=NN2C(=O)CSC2=S)c(OC)c1 | / | / | . | . | . | /
N#C/C(=C/c1cccn1-c1cccc(C(=O)O)c1)c1ccc(F)cc1 | 45 | / | . | . | . | .
O=C(CNC(=O)C1COc2ccccc2O1)N/N=C\c1ccccc1Cl (stereo not given) | . | . | . | . | . | .
COc1c(O)c(=O)n2c3ccccc3c3ccnc1c32 | . | . | . | . | . | /
Cn1ccnc1Sc1cc(NCCCO)c([N+](=O)[O-])c2nonc12 | 67 | . | . | . | . | 14
CN(Cc1ccon1)C(=O)CC1C(=O)NCCN1Cc1cccc(Oc2ccccc2)c1 (stereo not given) | . | . | . | . | . | /
N#CC1=C(N)Oc2n[nH]c(-c3ccc(F)cc3)c2C1c1cccnc1 (stereo not given) | 75 | / | . | . | . | 16
CCOC(=O)C1=C(O)c2ccccc2C(=O)/C1=C\c1ccc(CC)cc1 | 49 | . | . | / | . | 5.1
O=C(NCCc1cccs1)c1cccs1 | . | . | . | . | . | /
CN(C(=O)CSC1=NCCS1)c1ccccc1 | . | . | . | . | . | /
COC(=O)[C@]12C[C@H](CC(=O)N3CCC(c4ccccc4)CC3)C(=O)N(Cc3ccc(Cl)cc3Cl)C1=C[C@H](C(C)C)O[C@@H]2C1CC1 | / | / | / | . | / | /
COc1ccc(/C=C2/SC(=S)N(CCCC(=O)Nc3cccc(O)c3)C2=O)cc1 | 38 | . | . | . | . | .
